High-throughput results deposited in PubChem BioAssay by SRMLSC.
Most compounds without a hit are left out; they make up all but 6.5% or so of the library.
NADH coupling: inhibitors of enzymes used to reach an NAD/NADH endpoint; coupled PK/LDH NADH assays, four targets; IC50, µM (doses to about 10 µM), for inactives: at the highest dose inhibition; 0.02% of 65,000 active;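 active = single-dose screening hits from any of four coupled enzyme assays that gave an IC50 when retested across doses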;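 note: the DPM-DC format reads NADH fluorescence rather than 340 nm absorbance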
DPM-DC inhibit: inhibitors of Streptococcus pneumoniae diphosphomevalonate decarboxylase; AID 556; purified DPM-DC, PK/LDH coupled NADH fluorescence; 0.49% of 65,000 active; calls only at 10 µM;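 active = the 320 compounds with the highest percent inhibition in the single-dose primary screen, excluding strongly autofluorescent ones, cut at about 32% in these data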;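 note: kinetic rate of NADH fluorescence loss reporting ADP formed by the decarboxylase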
PMK inhibit: inhibitors of Streptococcus pneumoniae phosphomevalonate kinase | purified PMK, PK/LDH-coupled NADH absorbance 340 nm | inhibition, % at 10 µM | 0.49% of 65,000 active;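 active = top-ranked compounds by inhibition in the single 10 µM screen, taking a fixed number of the strongest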;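 note: 0% = full reaction with DMSO carrier and 100% = background rate without enzyme reaction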
Autofluor 339: intrinsic fluorescence of library compounds, ex339/em460 – biochemical, MLSMR library, data from DPM-DC assay, artefact control, profiling panel | fluorescence fold increase at 10 µM | 5.5% of 65,000 active | compound autofluorescence, ex339/em460 nm, NADH buffer; stronger effect = higher value; 1 = no-compound wells, NADH background;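 active = at 10 µM, mean starting fluorescence two-fold or more over control wells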;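 note: signal is the first read of a kinetic run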
Spn MK inh: inhibitors of Streptococcus pneumoniae mevalonate kinase. 0.48% of 65,000 active. purified MK, PK/LDH-coupled NADH absorbance 340 nm. inhibition, % at 10 µM;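 active = ranked among the strongest by inhibition in the single 10 µM screen, a fixed top-ranked set picked for dose follow-up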
A340 absorber: absorbance at 340 nm | fold change at 10 µM | compound absorbance at 340 nm, fold over control | 65,000 tested, under 10 active | AID 708;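 active = at 10 µM dose, initial 340 nm absorbance at least 2 fold that of control wells; inactive = change under 2 fold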;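 note: initial absorbance extrapolated from kinetic A340 decline of NADH oxidation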
* hit, by the source's call.

`Nc1c(Nc2ccccc2)c2ccccc2oc1=O` gave NADH coupling 1%, DPM-DC inhibit inactive, PMK inhibit 0, Autofluor 339 1.2, Spn MK inh 4 and A340 absorber 1.1.
CN1CCc2c(C#N)c(N3CCCCC3)nc(N3CCOCC3)c2C1 was read as NADH coupling 6%, DPM-DC inhibit inactive, PMK inhibit 1, Autofluor 339 1.6, Spn MK inh 4 and A340 absorber 1.1.
Screening Cc1ccc(C)c(N(CC(N)=O)S(C)(=O)=O)c1 returned NADH coupling 5%, DPM-DC inhibit inactive, PMK inhibit 5, Autofluor 339 1.1, Spn MK inh 9 and A340 absorber 1.
Cc1cc(=O)[nH]c(Nc2ccc(C(=O)OC(C)C)cc2)n1 was read as NADH coupling 7%, DPM-DC inhibit inactive, PMK inhibit 6, Autofluor 339 1.3, Spn MK inh 8 and A340 absorber 1.
COc1ccc(-c2ccc(-c3noc(-c4cccs4)n3)c(OC)n2)cc1 was read as NADH coupling 2%, PMK inhibit 1, Autofluor 339 3*, Spn MK inh 6 and A340 absorber 1.
Screening O=C(O)CCCC(=O)N1CCN(c2nc(-c3ccccc3)c3ccccc3n2)CC1 returned NADH coupling 1%, PMK inhibit 0, Autofluor 339 2.1*, Spn MK inh 2 and A340 absorber 1.
For O=C(Nc1ccc(-c2nc3ncccc3o2)cc1)c1ccco1 the results were NADH coupling 20%, DPM-DC inhibit active, PMK inhibit 5, Autofluor 339 2.6*, Spn MK inh 11 and A340 absorber 1.4.
CC(C)(C)NCc1cccn1-c1sc2c(c1C#N)CCCC2 was read as NADH coupling 16%, DPM-DC inhibit inactive, PMK inhibit 0, Autofluor 339 1.1, Spn MK inh 49* and A340 absorber 1.1.
Screening O=C(Nc1cccc(Cl)c1)Nc1ccc2c(c1)OCO2 returned NADH coupling 3%, DPM-DC inhibit inactive, PMK inhibit 8, Autofluor 339 1.1, Spn MK inh 1 and A340 absorber 1.1.
For COC(=O)c1c(N)n(-c2ccc(NC(C)=O)cc2)c2nc3ccccc3nc12 the results were NADH coupling 8%, PMK inhibit 9, Autofluor 339 3.8*, Spn MK inh 6 and A340 absorber 1.1.
Screening CCN(CC)S(=O)(=O)c1ccc2[nH]cc(C(=O)NCCN3CCCCCC3)c(=O)c2c1 returned NADH coupling 8%, DPM-DC inhibit inactive, PMK inhibit 17, Autofluor 339 2.9*, Spn MK inh 0 and A340 absorber 1.1.
Screening CC(C)OCCCn1c(-c2ccco2)nc2nc3ccccc3nc21 returned NADH coupling 8%, PMK inhibit 7, Autofluor 339 3.8*, Spn MK inh 8 and A340 absorber 1.1.
`Cn1c(NC(=O)c2ccc(Br)o2)cc(=O)n(C)c1=O` gave NADH coupling 3%, DPM-DC inhibit inactive, PMK inhibit 0, Autofluor 339 0.99, Spn MK inh 0 and A340 absorber 1.2.
Screening CC(=O)OC(C(=O)NCc1ccco1)c1ccncc1 (stereo unspecified) returned NADH coupling 5%, DPM-DC inhibit inactive, PMK inhibit 15, Autofluor 339 1.1, Spn MK inh 0 and A340 absorber 1.
For CCCc1cc(=O)oc2cc(C)c3c(C)coc3c12 the results were NADH coupling 5%, PMK inhibit 2, Autofluor 339 2.1*, Spn MK inh 7 and A340 absorber 1.
Screening N=c1c(S(=O)(=O)c2ccccc2)cc2c(=O)n3ccccc3nc2n1CC1CCCO1 (stereo unspecified) returned NADH coupling 10%, DPM-DC inhibit inactive, PMK inhibit 4, Autofluor 339 3.1*, Spn MK inh 6 and A340 absorber 1.
Screening COC1(c2cc(-c3ccccc3)nc(N)n2)CCCCC1 returned NADH coupling 2%, DPM-DC inhibit inactive, PMK inhibit 2, Autofluor 339 1.3, Spn MK inh 4 and A340 absorber 0.99.
`COc1ccccc1-c1cc(C(=O)Nc2ccccc2SC)no1` gave NADH coupling 15%, DPM-DC inhibit inactive, PMK inhibit 11, Autofluor 339 2.8*, Spn MK inh 5 and A340 absorber 1.
Cc1cc2c3nonc3ccc2n1-c1ccccc1 was read as NADH coupling 6%, PMK inhibit 6, Autofluor 339 2.2*, Spn MK inh 6 and A340 absorber 1.
`CCOC(=O)Nc1ccc2c(C)cc(=O)oc2c1` gave NADH coupling 9%, PMK inhibit 5, Autofluor 339 3.7*, Spn MK inh 12 and A340 absorber 1.2.
For O=C(Nc1scc(-c2ccc(F)cc2)c1C(=O)O)c1ccco1 the results were NADH coupling 3%, DPM-DC inhibit inactive, PMK inhibit 0, Autofluor 339 1.1, Spn MK inh 8 and A340 absorber 1.2.
Cn1c(NC(=O)c2cc(Br)ccc2Cl)cc(=O)n(C)c1=O was read as NADH coupling 4%, DPM-DC inhibit inactive, PMK inhibit 7, Autofluor 339 1.1, Spn MK inh 6 and A340 absorber 1.1.
Screening COc1ccc(C(O)Cn2c(=N)n(CCCN(C)C)c3ccccc32)cc1 (stereo unspecified) returned NADH coupling 8%, DPM-DC inhibit active, PMK inhibit 8, Autofluor 339 0.99, Spn MK inh 0 and A340 absorber 1.
COc1ccc(OC)c2c1CCC2=O was read as NADH coupling 4%, PMK inhibit 0, Autofluor 339 2.3*, Spn MK inh 8 and A340 absorber 1.
CC1(C)Cc2[nH]c(=O)c(C#N)cc2CS1 was read as NADH coupling 15%, DPM-DC inhibit inactive, PMK inhibit 7, Autofluor 339 1.3, Spn MK inh 12 and A340 absorber 1.1.
Screening COc1ccc(-c2onc3ccc(Cl)cc23)cc1OC returned NADH coupling 3%, DPM-DC inhibit inactive, PMK inhibit 3, Autofluor 339 1.5, Spn MK inh 5 and A340 absorber 1.1.
`COc1ccc(-n2nc(C(=O)NCC(=O)NCC3CCCO3)c3ccccc3c2=O)c(OC)c1` (stereo unspecified) gave NADH coupling 3%, DPM-DC inhibit inactive, PMK inhibit 3, Autofluor 339 1.1, Spn MK inh 5 and A340 absorber 1.
CC(C)C(=O)N(Cc1cc2ccccc2[nH]c1=O)C(C)C was read as NADH coupling 5%, DPM-DC inhibit inactive, PMK inhibit 6, Autofluor 339 1.2, Spn MK inh 9 and A340 absorber 1.
